Screens as filed in PubChem BioAssay.
D3 ag = activates the human D3 dopamine receptor. P35462. D3R DiscoveRx beta-arrestin cells, luminescence, 90 min. max activation, %. 0.58% of 410,000 active; in the data active = max activation above about 30%; also: 0% is about no effect
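Agonist-mode cell screen: cells plated at 1500/well and incubated overnight at 37 °C, then exposed to library compounds for 90 min at 37 °C. Detection reagent was added for 30–60 min at room temperature, and luminescence was read.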
LDHA block = inhibitors of human lactate dehydrogenase A; P00338; purified LDHA, NADH/diaphorase-resazurin fluorescence; active compounds read low; activity change, % (values are at about 110 or 230 µM); 0.15% of 480,000 active; AID 1347041; in the data active = activity change below about -30%; inconclusive = mostly about -25% to -30%;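 also: plate controls were DMSO wells for no effect and wells without enzyme for full effect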
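Enzyme activity of human lactate dehydrogenase 5 (2 nM; 0.06 mM NADH, 0.2 mM pyruvate, 5 min, RT) is measured via a resazurin/diaphorase fluorescence readout of residual NADH.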
DRD3 antagonist = antagonists of human D3 dopamine receptor | P35462 | D3R cells, DiscoveRx beta-arrestin luminescence, antagonist mode; active compounds read low | max response, negative = inhibition, % | 2.5% of 360,000 active | AID 652054; in the data active = max response below about -50%; inconclusive = no clear call, values can overlap the other calls; also: % is scaled to controls: 0 for no effect and ±100 for the full control effect
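Cells plated overnight at 1500 cells/well, then exposed to library compounds with dopamine controls for 90 minutes at 37 degrees C. DiscoveRx reagent added for 30–60 minutes at room temperature; luminescence read, quantitative HTS format.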
PI4K2A block = PI4K2A (human) kinase inhibition | purified PI4K2A, ADP-Glo luminescence, 1 h; active compounds read low | activity change, negative = inhibition, % at 76.9 µM | 0.13% of 420,000 active | AID 1346378; in the data active = activity change below about -50%; inconclusive = mostly about -30% to -49%;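 also: -100% = wells without enzyme as full effect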
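Compounds are screened against recombinant PI4K2A using PI as substrate and ATP, the latter dispensed at 300 microM. Reactions run one hour at ambient temperature before ADP-Glo detection; full inhibition defined by wells lacking enzyme.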
PI5P4Ka inh = blocks human PI5P4K alpha kinase activity; P48426; PI5P4Kalpha enzyme, ADP-Glo luminescence, 60 min; active compounds read low; max response, %; 1.2% of 330,000 active; AID 652105; active = max response of -50% or lower; inconclusive = between -30% and -50%; inactive = -30% or higher; also: value at the top dose of about 77 µM; % is scaled to controls: 0 for no effect and ±100 for the full control effect
Target sequence (P48426 whole entry, looked up): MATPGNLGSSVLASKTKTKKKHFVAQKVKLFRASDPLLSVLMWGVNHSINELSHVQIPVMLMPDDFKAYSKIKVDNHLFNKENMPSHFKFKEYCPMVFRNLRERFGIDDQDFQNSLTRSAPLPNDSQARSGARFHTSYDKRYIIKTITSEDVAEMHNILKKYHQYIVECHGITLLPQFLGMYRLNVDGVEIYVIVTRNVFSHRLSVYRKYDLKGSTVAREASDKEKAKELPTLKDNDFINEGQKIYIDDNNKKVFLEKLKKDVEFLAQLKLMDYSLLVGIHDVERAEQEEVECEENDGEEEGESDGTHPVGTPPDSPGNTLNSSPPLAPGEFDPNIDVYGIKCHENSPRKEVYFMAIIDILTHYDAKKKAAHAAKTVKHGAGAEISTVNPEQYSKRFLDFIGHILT
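Human PI5P4Kalpha with substrate in 0.038 M HEPES pH 7.4, 0.28 mM EGTA, 0.1% CHAPS, 5% DMSO; reaction started with 5 microM ATP (final), 60 min at room temperature. ADP formed read by ADP-Glo luminescence.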
* = called active by the depositor; ? = inconclusive; . = no result given. The list is not random: actives were taken first. Their share in the collection is about 3.3%.

SMILES | D3 ag | LDHA block | DRD3 antagonist | PI4K2A block | PI5P4Ka inh
CC(=O)c1ccc(NC(=O)C2CC3CCCC(C2)C3=O)cc1 (configuration not stated) | . | 7 | . | . | .
c1coc(-c2nc3cc4ccccc4cc3nc2-c2ccco2)c1 | . | 8 | . | . | .
Cc1ccc(NC(=O)Cn2nc(C)c([N+](=O)[O-])c2C)cc1Cl | -14 | -5 | -55* | -2 | 6
O=CNc1cc(-c2cccc(O)c2)cn2c(-c3ccc(F)cc3)cnc12 | -3 | -7 | 0 | -9 | -72*
Cc1oc(-c2ccc(C(=O)Nc3ccccc3F)cc2)nc1COc1ccccc1 | 1 | -1 | . | 4 | .
O=C(Cc1ccc(F)cc1)Nc1c(NCC2CCCCC2)c2ccccc2oc1=O | . | -4 | . | . | .
CCOC(=O)c1c(CN2CCC(C(=O)OC)CC2)nc2ccccc2c1C | . | -8 | . | . | .
Cn1c(-c2ccccc2)c(C(=O)CCl)c2ccccc21 | -6 | -9 | -51* | 9 | 11
NC(=S)N=Nc1c(O)[nH]c2ccc(F)cc12 | -1 | -2 | -20 | -5 | -10
COc1ccc2nc(C)cc(N/N=C/c3cccc(OC)c3O)c2c1 | -3 | 1 | 0 | 1 | -9
CCOC(=O)c1oc2ccc(S(=O)(=O)Nc3ccc4c(c3)n(C)c(=O)n4C)cc2c1C | 32* | -1 | 9 | 1 | .
COc1ccc(NC(=S)N(CCCN2CCCCCC2)Cc2cccs2)cc1 | -7 | 2 | 8 | 5 | 0
CC1(C)Cc2nc3sc4c(=O)n(Cc5ccccc5)cnc4c3cc2CS1 | 1 | -7 | -66* | -3 | 11
COc1ccc(NC(=O)/C(Cl)=C(/Cl)S(=O)Cc2ccccc2Cl)cn1 (configuration not stated) | -18 | -6 | -96* | -17 | ?
CCOC(=O)N1CCC(NC(=O)c2cc(C(=O)NCc3ccc(F)cc3)ccc2CO)CC1 | -1 | -10 | -11 | 1 | -3
COc1cccc(CNc2ccc3[nH]c(=O)[nH]c3c2)c1OCc1ccc(F)cc1 | -12 | 27 | -54* | -6 | -8
CCNC(=O)C1(C)CCCN1C(=O)c1cnc2ccccc2n1 (configuration not stated) | -3 | 0 | -58* | -2 | -6
O=C1C2CCCCN2C(=O)N1CCN1CCN(c2ccc(F)cc2)CC1 (configuration not stated) | -14 | -2 | 15 | -2 | 1
COc1cccc(-c2cc(C(=O)NC(C)(C)C)c3ccccc3n2)c1 | . | 0 | . | . | .
Cc1cc(NC(=O)CSCC(=O)OCC(=O)c2cccc(Br)c2)no1 | -7 | -16 | -18 | -5 | -62*
O=C1C(=Cc2ccccn2)CCc2ccccc21 | -15 | 0 | -67* | ? | -16
Cc1ccc([N+](=O)[O-])cc1N=Cc1ccc(C#Cc2ccccc2)cc1 | . | 4 | . | . | .
Cc1nc2ccc([N+](=O)[O-])cc2nc1C | -2 | -1 | 15 | 3 | 2
CC(=O)C(Sc1nc(N(C)C)nc(N(C)C)n1)C(=O)Nc1ccccc1 (configuration not stated) | -9 | -5 | -6 | -2 | 0
Oc1c(Br)cc(/C=N/NC(=S)NCc2ccco2)cc1Br | -5 | -3 | -9 | 1 | -74*
SMILES | D3 ag | LDHA block | DRD3 antagonist | PI4K2A block | PI5P4Ka inh
Brc1cccc(OCCCCN2CCCCC2)c1 | -29 | -14 | -92* | 2 | 3
COCCCNCCCOc1ccc(C)cc1Br | -20 | -17 | -73* | 0 | 5
O=C1c2sc3nc4ccccc4n3c2C(=O)N1c1ccccc1Cl | -3 | -8 | -87* | -1 | -1
CC(=O)Nc1ccc(S(=O)(=O)N2CCN(C(=O)C3COc4ccccc4O3)CC2)cc1 (configuration not stated) | 0 | -14 | 8 | 3 | -5
C/C(NCCc1ccc(O)cc1)=C1/CCOC1=O | 45* | -3 | 6 | -6 | 1
O=C1/C(=C/c2cccc(O)c2)SC(=S)N1CC1CCCO1 (configuration not stated) | -1 | -1 | 0 | 8 | 3
C=CCNC(=O)Nc1ccc(NC(=O)CN(CC)CC)cc1 | . | 11 | . | . | .
Cc1[nH]n(-c2ccccc2)c(=O)c1C=Nc1cccc2cccnc12 | -20 | -15 | -87* | 4 | 4
CCC(C)(C)n1nnnc1CN1CCC(NC(=O)c2ccc(Br)cc2)CC1 | 8 | -3 | 0 | 1 | 2
Cc1ccc(/C=C2/SC(=S)N(c3ccc(S(=O)(=O)Nc4nccs4)cc3)C2=O)cc1 | 3 | -6 | ? | -2 | -68*
COC(=O)c1[nH]c2ccccc2c1NC(=O)CN1CCCCCC1 | 8 | -6 | -53* | -1 | 9
Cc1ccc(NC2=C(NC(=O)c3ccccc3)C(=O)c3ccccc3C2=O)cc1Cl | 7 | 38 | 9 | -20 | -52*
COc1ccc(S(=O)(=O)N2CCN(C(=O)[C@H](Cc3ccccc3)NC(=O)c3ccco3)CC2)cc1 | -1 | -11 | 1 | -5 | 4
Cc1ccsc1/C=C1\CCc2ccccc2C1=O | -4 | 8 | 7 | -75* | ?
C=CS(=O)(=O)c1c2cc(OC)ccc2nc2ccc(OC)cc12 | -23 | 6 | -83* | 34 | -18
COC(=O)c1ccc(C(=O)OC)c(NC(=O)COC(=O)CCOc2ccc(C)cc2)c1 | 2 | -7 | -62* | 5 | 0
Cc1cn([C@H](C(=O)NCCCCCCCCCCC(=O)N2CCNCC2)[C@@H](C)O)nn1 | -17 | -3 | -64* | -8 | 9
CCCc1cc(=O)oc2c(CN3CCN(C)CC3)c(O)ccc12 | 32* | 1 | 5 | 2 | -3
COCCN1CCN(C(=O)c2cc(COc3ccc(F)c(F)c3)on2)CC1 | -4 | -5 | 1 | -4 | 1
Cn1c(C(=O)NC2CCCCC2)cc2sccc21 | -5 | 4 | -19 | 1 | .
C=C(C)COc1ccc(-c2[nH]ncc2Oc2cccc(OC)c2)c(O)c1 | 1 | -5 | -56* | -8 | 5
CC(=O)Nc1ccc(NC(=O)CSc2nc(Cl)nc3nc[nH]c23)cc1 | . | -10 | . | . | .
O=C(CSc1nnc(-c2ccco2)n1-c1ccccc1)NCC1CCCO1 (configuration not stated) | 3 | -1 | -3 | -1 | 4
C=CCNc1nc(NCc2ccccc2)c(C#N)c2c1CN(C)CC2 | -6 | 13 | -66* | 2 | -1
CNC(=S)Nc1ccc(N2CCN(c3ccc(C(F)(F)F)cn3)CC2)nc1 | -23 | 0 | -52* | 8 | -4
SMILES | D3 ag | LDHA block | DRD3 antagonist | PI4K2A block | PI5P4Ka inh
CC1=C/C(=C(/c2ccc(O)c(C)c2)c2ccccc2S(=O)(=O)O)C=CC1=O | -19 | -3 | -56* | -2 | -4
COc1ccc(C2C(Oc3ccccc3C)C(=O)N2Cc2ccc(F)cc2)cc1OC (configuration not stated) | -11 | 2 | -69* | -2 | 3
Cc1cccc(C)c1C(=NCCN(C)C)c1ccccc1 | -11 | -11 | ? | -1 | -2
O=S(=O)(Nc1c(S(=O)(=O)c2ccccc2)c2nc3ccccc3nc2n1C1CCCCC1)c1ccccc1 | 6 | 28 | -70* | ? | -2
CN(CCN(C)C1CCCCC1)C(=O)c1cc2ccccc2oc1=O | . | -8 | . | . | .
Cc1cc(=O)oc2cc(OCC(=O)Nc3ccc4c(c3)OCCO4)ccc12 | . | 3 | . | . | .
O=C(c1ccccc1COc1ccccc1)N1CCN(C2CCS(=O)(=O)C2)CC1 (configuration not stated) | . | 4 | . | . | .
